Screening data deposited in PubChem BioAssay by Broad Institute.
EWS-Fli block – inhibitors of EWS/Fli oncoprotein transcriptional activity; A673 NR0B1-luciferase reporter, viability-normalised; inhibition, % at 12.6 µM; 350,000 compounds, 0.67% hits; AID 651661;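 active means mean inhibition of at least 50% after viability correction, with every replicate also passing that limit; inconclusive means mean reaches 50% but only one of two replicates passes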;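 further: firefly luciferase signal divided by Alamar Blue viability fluorescence both relative to DMSO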
EBV LMP1 NFkB – Epstein-Barr LMP1 NF-kappaB reporter inhibition; 350,000 compounds, 0.69% hits; inhibition, % at 12.5 µM; LMP1-induced NF-kappaB luciferase reporter cells, luminescence; in the data active means inhibition above about 41%; inconclusive means no clear call, values can overlap the other calls;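 further: 0% = neutral control wells and 100% = reference inhibitor control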
MITF TRPM1 inh – MITF TRPM1 promoter inhibition in SK-MEL-5 cells. SK-MEL-5 TRPM1 promoter luciferase, 24 h. inhibition, % at 12.5 µM. 330,000 compounds, 0.83% hits. AID 488899;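 active means mean inhibition across replicates of 60% or more, whatever share of single replicates reaches that level; inconclusive means some that reach 60%, reason not given; inactive means mean inhibition across replicates below 60%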
LGR2 antag – Drosophila LGR2 receptor signaling inhibition. HEK293 LGR2, CRE-luciferase, bursicon-stimulated, 4 h. inhibition, % at 9.99 µM. 380,000 compounds, 0.35% hits. AID 720647;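 active means drop in luminescence signal, shown as inhibition above about 50% in the replicate tests, limit read from the data, passing the limit was not always enough; inconclusive means probably only some replicates passing the limit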;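 further: agonist challenge used bursicon conditioned medium at about half maximal strength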
PGC1a acetyl inh – modulators of PGC1a acetylation. U2OS PGC1a acetylation, AlphaScreen anti-acetyl-lysine; with virally co-expressed GCN5 acetyltransferase. inhibition, % at 15.6 µM. 350,000 compounds, 0.17% hits;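 active means every replicate shows inhibition of at least 40%; inconclusive means mean inhibition at least 40% but some replicate below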;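 further: 0% = neutral control wells and 100% = positive control wells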
PAX8 inh HTS – inhibitors of PAX8 transcriptional activity in RMG-I cells; AID 652154; RMG-I TPO-luciferase reporter, SteadyGlo, 24 h; 360,000 compounds, 1.2% hits; inhibition, % at 12.6 µM;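 active means mean replicate inhibition at least 60% with every replicate also reaching 60%; inconclusive means only one of the two criteria is met; inactive means mean below 60% and not all replicates reaching 60%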;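 further: luciferase light reporting Pax8 driven TPO promoter activity; plate controls were median of neutral control wells for no effect and mitoxantrone controls for full effect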
DNA binding – small molecule DNA binding by fluorescence polarization; shares compounds with EWS-Fli block; salmon sperm DNA acridine orange fluorescence polarization; AC35, µM (series often up to 68 µM), for the others: at the top dose activity change, negative = DNA binding; 640 compounds, 2% hits; AID 720586;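 active means fitted curve reaches a 35% signal fall AC35 below twice the sample's top valid tested dose, actives reach about 48 µM in these data; inactive means the rest, including activity in the rising direction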;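 further: lower polarization ratio signals compound binding to DNA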
* = called active by the depositor; ? = inconclusive; . = not tested or not shown; [ ] = remark or other dose. In the library only some 2.2% were active in any assay of this set; here they are far more common.

SMILES | EWS-Fli block | EBV LMP1 NFkB | MITF TRPM1 inh | LGR2 antag | PGC1a acetyl inh | PAX8 inh HTS | DNA binding
CC(C)N1C/C(=C/c2cccnc2)C(=O)/C(=C/c2cccnc2)C1 | 69.5* | ? | 90.0* | 23.5 | -3.2 | -5.2 | -10.9%
CN(C)C(=O)c1ccc(-c2ccccc2[C@@H]2[C@@H](CO)N(C(=O)C3CC3)[C@H]2C#N)cc1 | 60.6* | . | . | -6.0 | 0.1 | . | -3.6%
N#C[C@@H]1[C@H](c2ccc(C#Cc3ccc(F)cc3)cc2)[C@@H](CO)N1C(=O)Nc1ccc(F)cc1 | 75.3* | . | . | 59.1* | 3.0 | 102.9* | 1.0%
Cc1nc2cc(-c3ccc(Cl)cc3)nn2c(C)c1CCC(=O)NC(C)c1ccc2c(c1)OCCO2 (centres undefined) | 56.6* | 11.9 | 52.6 | -31.2 | 3.6 | 29.3 | 1.3%
COc1ccc(NC(=O)N(C)[C@H]2C[C@H]3c4[nH]c5ccccc5c4CCN3C(=O)[C@H]2CO)cc1 | 53.2* | -15.0 | . | -15.7 | 10.6 | -7.9 | -4.8%
CN(C)Cc1c(O)ccc2c1O/C(=C\C=C\c1ccccc1)C2=O | 75.2* | -98.0 | 93.0* | -40.5 | -78.7 | 77.0* | -39.2%
CCCC(=O)NC(c1cccs1)c1cc(Cl)c2cccnc2c1O (centres undefined) | 1.5 | 30.8 | 45.3 | 4.4 | 19.3 | 49.7 | .
Cc1cc(C(=O)Nc2ccc3c(c2)C(=O)N(C)[C@@H]2CC[C@@H](CC(=O)NCc4ccc(-c5ccccc5)cc4)O[C@H]2CO3)no1 | 66.1* | . | . | 14.1 | . | 38.8 | -9.9%
CN(C)C(=O)c1ccc(-c2ccc([C@@H]3[C@@H](CO)N4C(=O)CN(C(=O)C5CCCC5)C[C@@H]34)cc2)cc1 | 6.8 | . | . | -1.2 | -3.3 | -2.7 | .
Cc1ccc(S(=O)(=O)NCC[C@H]2CC[C@@H](NS(=O)(=O)c3ccccc3Cl)[C@@H](CO)O2)cc1 | 2.1 | . | . | 1.2 | -1.0 | -8.1 | .
C[C@@H]1CN([C@@H](C)CO)C(=O)c2cc(NS(=O)(=O)c3cn(C)cn3)ccc2O[C@@H]1CN(C)Cc1ccc2c(c1)OCO2 | -0.2 | . | . | 1.0 | -1.8 | . | .
CS(=O)(=O)Nc1cccc2cccnc12 | . | -11.1 | 11.6 | . | 27.6 | . | .
C[C@@H]1CN([C@@H](C)CO)S(=O)(=O)c2ccc(C#Cc3ccncc3)cc2O[C@H]1CN(C)C(=O)C1CCOCC1 | 70.0* | . | . | -5.9 | 1.8 | 23.9 | 1.0%
COc1ccc(Cn2c(/C=C/c3ccccc3)nc3ccccc32)cc1 | . | -58.6 | -82.3 | . | . | -204.8 | .
CC(C)CC#Cc1ccc2c(c1)O[C@@H](CN(C)C(=O)CN(C)C)[C@H](C)CN([C@H](C)CO)S2(=O)=O | 10.3 | . | . | -38.9 | 5.7 | . | .
CC(NC(=O)c1ccco1)c1nc(-c2ccc(C(C)(C)C)cc2)no1 (centres undefined) | 77.7* | -6.5 | -38.6 | -16.3 | . | -37.8 | -21.7%
COC(=O)N(C)c1nc2ccccc2s1 | . | -5.1 | -34.7 | -20.9 | 4.7 | . | .
COC(=O)C[C@@H]1CC[C@@H]2[C@H](COc3ccc(NC(=O)c4ccc(F)c(F)c4)cc3C(=O)N2C)O1 | 71.5* | . | . | 7.1 | -5.1 | -4.4 | -2.1%
C[C@H]1CN([C@@H](C)CO)S(=O)(=O)c2ccc(C#CC(C)(C)O)cc2O[C@@H]1CN(C)Cc1ccc(-c2ccccc2)cc1 | 68.0* | . | . | 53.8* | 8.2 | . | 3.8%
CC(=O)ON=C1C=CC(=C(C#N)c2ccccc2)C=C1 | 56.3* | . | . | 18.3 | ? | 70.6* | -0.2%
Cc1noc(C)c1NC(=O)N(C)C[C@@H]1Oc2ccc(NS(=O)(=O)c3ccccc3)cc2CC(=O)N([C@H](C)CO)C[C@@H]1C | -18.5 | . | . | -12.5 | 9.4 | -26.7 | .
COC(=O)C[C@@H]1CC[C@@H]2[C@H](COc3ccc(NC(=O)c4ccc(C(F)(F)F)cc4)cc3C(=O)N2C)O1 | 77.6* | . | . | 23.9 | 7.1 | 16.1 | -8.3%
O=C1C(Cl)=C(N2CCOCC2)C(=O)N1c1cccc(Cl)c1 | . | -3.8 | -2.9 | . | -5.1 | . | .
COc1ccc(S(=O)(=O)N(C)C[C@@H]2Oc3ccc(NC(=O)CCCN(C)C)cc3C(=O)N([C@@H](C)CO)C[C@@H]2C)cc1 | -0.2 | . | . | -15.5 | -4.4 | 19.1 | .
O=C(c1ccccc1)N1CCN(C(=O)N2CCOCC2)CC1 | . | -13.8 | 3.6 | . | -5.2 | 2.7 | .
SMILES | EWS-Fli block | EBV LMP1 NFkB | MITF TRPM1 inh | LGR2 antag | PGC1a acetyl inh | PAX8 inh HTS | DNA binding
O=C(NCc1ccc(F)cc1)N1[C@H]2CC[C@@H]1C=C(c1ccc(F)cc1OCc1ccccc1)C2 | 53.9* | 5.6 | . | 20.0 | -4.9 | -22.4 | -9.2%
COC(=O)Cc1[nH]n(-c2nc3ccccc3s2)c(=O)c1C(C)=Nc1ccc(C)cc1 | 77.4* | 81.6* | 96.6* | 53.2* | 8.5 | -28.6 | 4.2%
N#C[C@H]1[C@@H](c2ccc(C#Cc3ccccc3F)cc2)[C@H](CO)N1C(=O)C1CCC1 | 10.3 | . | . | 0.1 | -19.4 | -4.6 | .
C[C@@H]1CN([C@H](C)CO)S(=O)(=O)c2ccc(C#CC(C)(C)O)cc2O[C@@H]1CN(C)Cc1ccc(-c2ccccc2)cc1 | 26.8 | . | . | 28.5 | -13.7 | . | .
CCCNC(=O)N1[C@H](C#N)[C@H](c2ccc(C#Cc3ccc(F)cc3)cc2)[C@H]1CO | 70.7* | . | . | 52.6* | -16.4 | 52.2 | 2.7%
C[C@@H]1CN([C@@H](C)CO)S(=O)(=O)c2ccc(C#CCN(C)C)cc2O[C@@H]1CN(C)Cc1ccncc1 | 53.4* | . | . | 3.7 | -10.6 | -6.8 | -7.3%
CC(=O)NC1=C(Nc2ccc(N(C)C)cc2)C(=O)c2ccccc2C1=O | -49.2 | -6.7 | 12.1 | -22.4 | -5.0 | -35.7 | .
COc1cccc(S(=O)(=O)N2C[C@H](O)COC[C@H]3O[C@H](CC(=O)Nc4ccccc4)CC[C@@H]32)c1 | -6.3 | . | . | 11.3 | 3.0 | -7.1 | .
COc1cc(OC)cc(-c2cc3nc(C)c(CCC(=O)NCc4ccccc4)c(C)n3n2)c1 | 57.4* | 29.2 | 29.9 | -12.4 | 2.7 | 18.4 | -8.7%
C[C@H]1CCCCO[C@H](CN(C)S(=O)(=O)c2ccc(Cl)cc2)[C@@H](C)CN([C@@H](C)CO)C(=O)c2cc(NC(=O)Nc3cccc4ccccc34)ccc2O1 | 7.8 | . | . | -6.1 | 2.8 | -0.1 | .
